Hit rate of the full screen: of about 5,500 compounds, about 2,000 (36%) were called active. Inconclusive results (about 18%) are left out. Cut-off read from the data, not from the text of the source: active = normalized growth mostly below about 0.91 (no sharp cut-off); inconclusive = no clear call, values can overlap the other calls; inactive = mostly above about 0.92. The list shows a part of the results.
Test: chemical genetic growth profiling, strain panel (AID 1159580);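 note: tested at 20 µM; growth read once vehicle control cultures reached saturation at 30 °C; 1 = growth at the plate median or of vehicle wells; lower values mean less growth of the strain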
Conditions: growth OD

Measured: normalized growth

O=C1c2ccccc2C(=O)c2c1ccc(O)c2O
active: S. cerevisiae deletion strains, locus YJL187C, strain SWE1, stronger effect = lower value 0.524 | S. cerevisiae deletion strains, locus YJR066W, strain TOR1, stronger effect = lower value 0.565 | S. cerevisiae deletion strains, locus YKL068W, stronger effect = lower value 0.854 | S. cerevisiae deletion strains, locus YKL085W, strain MDH1 (second series), stronger effect = lower value 0.868 | S. cerevisiae deletion strains, locus YKL085W, strain MDH1, stronger effect = lower value 0.868 | S. cerevisiae deletion strains, locus YKL160W, strain elf1, stronger effect = lower value 0.568 | S. cerevisiae deletion strains, locus YKL190W, strain CNB1, stronger effect = lower value 0.286 | S. cerevisiae deletion strains, locus YKR001C, strain vps1, stronger effect = lower value 0.26 | S. cerevisiae deletion strains, locus YKR026C, strain gcn3, stronger effect = lower value 0.744 | S. cerevisiae deletion strains, locus YKR091W, strain srl3, stronger effect = lower value 0.714 | S. cerevisiae deletion strains, locus YLL001W, strain dnm1, stronger effect = lower value 0.492 | S. cerevisiae deletion strains, locus YLL026W, stronger effect = lower value 0.576 | S. cerevisiae deletion strains, locus YLL041C, strain sdh2, stronger effect = lower value 0.733 | S. cerevisiae deletion strains, locus YLR027C, strain aat2, stronger effect = lower value 0.578 | S. cerevisiae deletion strains, locus YLR039C, strain RIC1, stronger effect = lower value 0.149 | S. cerevisiae deletion strains, locus YLR058C, strain SHM2, stronger effect = lower value 0.203 | S. cerevisiae deletion strains, locus YLR102C, strain apc9, stronger effect = lower value 0.516 | S. cerevisiae deletion strains, locus YLR113W, strain HOG1, stronger effect = lower value 0.56 | S. cerevisiae deletion strains, locus YLR221C, strain rsa3, stronger effect = lower value 0.538 | S. cerevisiae deletion strains, locus YLR258W, strain gsy2, stronger effect = lower value 0.58 | S. cerevisiae deletion strains, locus YLR262C, strain YPT6 (second series), stronger effect = lower value 0.201 | S. cerevisiae deletion strains, locus YLR268W, strain sec22, stronger effect = lower value 0.194 | S. cerevisiae deletion strains, locus YLR320W, strain mms22, stronger effect = lower value 0.374 | S. cerevisiae deletion strains, locus YLR342W, strain FKS1, stronger effect = lower value 0.453 | S. cerevisiae deletion strains, locus YLR357W, strain rsc2, stronger effect = lower value 0.579 | S. cerevisiae deletion strains, locus YLR370C, strain arc18, stronger effect = lower value 0.539 | S. cerevisiae deletion strains, locus YLR371W, strain rom2, stronger effect = lower value 0.316 | S. cerevisiae deletion strains, locus YLR384C, strain iki3, stronger effect = lower value 0.574 | S. cerevisiae deletion strains, locus YLR418C, strain cdc73, stronger effect = lower value 0.225 | S. cerevisiae deletion strains, locus YML016C, strain PPZ1, stronger effect = lower value 0.195 | S. cerevisiae deletion strains, locus YML032C, strain rad52, stronger effect = lower value 0.487 | S. cerevisiae deletion strains, locus YML120C, strain ndi1, stronger effect = lower value 0.602 | S. cerevisiae deletion strains, locus YML124C, strain tub3, stronger effect = lower value 0.547 | S. cerevisiae deletion strains, locus YMR058W, strain fet3, stronger effect = lower value 0.444 | S. cerevisiae deletion strains, locus YMR078C, strain ctf18, stronger effect = lower value 0.455 | S. cerevisiae deletion strains, locus YMR125W, strain sto1, stronger effect = lower value 0.773 | S. cerevisiae deletion strains, locus YMR129W, stronger effect = lower value 0.69 | S. cerevisiae deletion strains, locus YMR205C, strain PFK2, stronger effect = lower value 0.423 | S. cerevisiae deletion strains, locus YMR223W, strain ubp8, stronger effect = lower value 0.408 | S. cerevisiae deletion strains, locus YMR231W, strain pep5, stronger effect = lower value 0.641 | S. cerevisiae deletion strains, locus YMR263W, strain SAP30, stronger effect = lower value 0.295 | S. cerevisiae deletion strains, locus YMR307W, strain GAS1, stronger effect = lower value 0.167 | S. cerevisiae deletion strains, locus YNL067W, strain RPL9B, stronger effect = lower value 0.324 | S. cerevisiae deletion strains, locus YNL071W, strain lat1, stronger effect = lower value 0.386 | S. cerevisiae deletion strains, locus YNL128W, strain TEP1, stronger effect = lower value 0.216 | S. cerevisiae deletion strains, locus YNL153C, strain GIM3, stronger effect = lower value 0.28 | S. cerevisiae deletion strains, locus YNL183C, strain NPR1, stronger effect = lower value 0.596 | S. cerevisiae deletion strains, locus YNL209W, strain ssb2, stronger effect = lower value 0.265 | S. cerevisiae deletion strains, locus YNL233W, strain BNI4, stronger effect = lower value 0.246 | S. cerevisiae deletion strains, locus YNL248C, strain rpa49, stronger effect = lower value 0.458 | S. cerevisiae deletion strains, locus YNL250W, strain rad50, stronger effect = lower value 0.895 | S. cerevisiae deletion strains, locus YNL271C, strain bni1, stronger effect = lower value 0.828 | S. cerevisiae deletion strains, locus YNL298W, strain CLA4, stronger effect = lower value 0.775 | S. cerevisiae deletion strains, locus YNL307C, strain MCK1, stronger effect = lower value 0.188 | S. cerevisiae deletion strains, locus YNL322C, strain KRE1 (second series), stronger effect = lower value 0.726 | S. cerevisiae deletion strains, locus YNR049C, strain mso1, stronger effect = lower value 0.659 | S. cerevisiae deletion strains, locus YNR052C, strain pop2, stronger effect = lower value 0.218 | S. cerevisiae deletion strains, locus YOL147C, strain pex11, stronger effect = lower value 0.362 | S. cerevisiae deletion strains, locus YOR001W, strain rrp6, stronger effect = lower value 0.608 | S. cerevisiae deletion strains, locus YOR061W, strain CKA2, stronger effect = lower value 0.237 | S. cerevisiae deletion strains, locus YOR069W, strain VPS5, stronger effect = lower value 0.314 | S. cerevisiae deletion strains, locus YOR070C, strain gyp1, stronger effect = lower value 0.496 | S. cerevisiae deletion strains, locus YOR080W, strain dia2, stronger effect = lower value 0.638 | S. cerevisiae deletion strains, locus YOR083W, strain WHI5, stronger effect = lower value 0.475 | S. cerevisiae deletion strains, locus YOR106W, strain vam3, stronger effect = lower value 0.302 | S. cerevisiae deletion strains, locus YOR136W, strain idh2, stronger effect = lower value 0.433 | S. cerevisiae deletion strains, locus YOR144C, strain elg1, stronger effect = lower value 0.561 | S. cerevisiae deletion strains, locus YOR184W, strain ser1, stronger effect = lower value 0.209 | S. cerevisiae deletion strains, locus YOR231W, strain MKK1, stronger effect = lower value 0.707 | S. cerevisiae deletion strains, locus YOR265W, strain rbl2, stronger effect = lower value 0.503 | S. cerevisiae deletion strains, locus YOR270C, strain vph1, stronger effect = lower value 0.278 | S. cerevisiae deletion strains, locus YOR290C, strain snf2, stronger effect = lower value 0.41 | S. cerevisiae deletion strains, locus YOR316C, strain cot1, stronger effect = lower value 0.474 | S. cerevisiae deletion strains, locus YPL051W, strain arl3, stronger effect = lower value 0.295 | S. cerevisiae deletion strains, locus YPL078C, strain atp4, stronger effect = lower value 0.471 | S. cerevisiae deletion strains, locus YPL106C, strain sse1, stronger effect = lower value 0.502 | S. cerevisiae deletion strains, locus YPL240C, strain hsp82, stronger effect = lower value 0.613 | S. cerevisiae deletion strains, locus YPL256C, strain CLN2, stronger effect = lower value 0.749 | S. cerevisiae deletion strains, locus YPR119W, strain clb2, stronger effect = lower value 0.558 | S. cerevisiae deletion strains, locus YPR141C, strain kar3, stronger effect = lower value 0.854 | S. cerevisiae deletion strains, locus YPR163C, strain tif3, stronger effect = lower value 0.214 | S. cerevisiae deletion strains, locus YPR167C, strain met16, stronger effect = lower value 0.377 | S. cerevisiae deletion strains, strain wtn01, stronger effect = lower value 0.295 | S. cerevisiae strains, strain wild type, stronger effect = lower value 0.166
inactive: S. cerevisiae deletion strains, locus YKL009W, strain mrt4, stronger effect = lower value 0.907 | S. cerevisiae deletion strains, locus YOL012C, strain htz1 0.219

Source: PubChem BioAssay AID1159580 (chemical genetic matrix, 2015)
